Structures can show the parent of a compound that is named as a salt. ± gives the uncertainty stated by the source.
What follows are molecules tested on THP-1 (assay: CD54 surface expression induction over DMSO control (% over DMSO); higher = stronger dendritic cell activation). Details: exposure time: 24 h.
Description: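 hCLAT-like CD54 and CD86 surface expression on THP1 cells after 24 h exposure at a single concentration (highest non-cytotoxic concentration, or 100-200 µM if not cytotoxic). Flow cytometry (iQue) was run on 5,000 live cells.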

SMILES | CD54 surface expression induction
CN1C[C@H](C(=O)N[C@]2(C)O[C@@]3(O)[C@@H]4CCCN4C(=O)[C@H](Cc4ccccc4)N3C2=O)C=C2c3cccc4[nH]cc(c34)C[C@H]21 [Ergotamine D-tartrate*] (79 µM) | 228 ± 28
CCCOC/C(=N\c1ccc(Cl)cc1C(F)(F)F)n1ccnc1 [Triflumizole] (10 µM) | -3.38 ± 6.6
c1ccc2c(c1)OCC(C1=NCCN1)O2 (stereo not given) [Idazoxan] (10 µM) | -6.12 ± 5.1
c1cc(OCC2CO2)ccc1Cc1ccc(OCC2CO2)cc1 (stereo not given) [Bis[4-(glycidyloxy)phenyl]methane] (100 µM) | 6.35 ± 4.5
CCNc1nc(NC(C)(C)C)nc(SC)n1 [Terbutryn] (100 µM) | 1.12 ± 1.2
COP(=S)(OC)Oc1ccc(SC)c(C)c1 [Fenthion] (100 µM) | -7.55 ± 5.7
OCc1ccco1 [Furfuryl alcohol] (201 µM) | 0.62 ± 1.6
CC(COc1ccc(Oc2ccccc2)cc1)Oc1ccccn1 (stereo not given) [Pyriproxyfen] (200 µM) | -4.39 ± 4.3
O=[N+]([O-])c1cc([N+](=O)[O-])c2ccccc2c1 [1,3-Dinitronaphthalene] (200 µM) | 3.83 ± 2.5
CN(C)c1ccc(N)cc1 [N,N-Dimethyl-p-phenylenediamine] (100 µM) | 30.8 ± 7.3
Nc1cc(Cl)ccc1O [2-Amino-4-chlorophenol] (200 µM) | 89.8 ± 6.4
O=[N+]([O-])c1cc(C(F)(F)F)c(Cl)c([N+](=O)[O-])c1Cl [2,4-Dichloro-1,3-dinitro-5-(trifluoromethyl)benzene] (10 µM) | 4.56 ± 5.6
CCC(C)(c1ccc(O)cc1)c1ccc(O)cc1 [Bisphenol B] (200 µM) | 3.9 ± 0.67
Nc1ccc([N+](=O)[O-])cc1N [4-Nitro-1,2-phenylenediamine] (100 µM) | 7.46 ± 2
O=C1OC(CCN2CCCCC2)OC1(c1ccccc1)c1ccccc1 (stereo not given) [Pipoxolan hydrochloride] (100 µM) | 78.1 ± 22
NNC(N)=S [Thiosemicarbazide] (10 µM) | -1.62 ± 1.6
c1ccc(Nc2ccc(Nc3ccccc3)cc2)cc1 [N,N'-Diphenyl-p-phenylenediamine] (200 µM) | -11.2 ± 11
O=C1C=CC(=O)c2ccccc21 (10 µM) | 239 ± 45
CCCCNC(=O)OCC#CI [Carbamic acid, butyl-, 3-iodo-2-propynyl ester] (10 µM) | -5.33 ± 4.1
[Cl][Cd][Cl] [Cadmium II chloride] (200 µM) | 50.2 ± 4.8

SMILES | CD54 surface expression induction
CC(C)OC(=S)S [Proxan-sodium] (10 µM) | -6.19 ± 3
O=C(CCl)CCl [1,3-Dichloropropanone] (200 µM) | -1.2 ± 0.3
CN(C)S(=O)(=O)N(SC(F)(Cl)Cl)c1ccccc1 [Dichlofluanid] (10 µM) | 35.6 ± 3.1
COc1ccc(O)c(C(C)(C)C)c1 [2-tert-Butyl-4-methoxyphenol] (200 µM) | 0.6 ± 0.57
O=[N+]([O-])c1ccc(Oc2ccc(C(F)(F)F)cc2[N+](=O)[O-])cc1 [Fluorodifen] (10 µM) | -6.85 ± 4.5
CC(C)Nc1ccc(Nc2ccccc2)cc1 [N-Isopropyl-N'-phenyl-p-phenylenediamine] (10 µM) | 46.7 ± 2.8
O=C(N/N=C/c1ccc([N+](=O)[O-])o1)c1cc([N+](=O)[O-])cc([N+](=O)[O-])c1O [Nifursol] (200 µM) | 24.5 ± 8
CCCCOCN(C(=O)CCl)c1c(CC)cccc1CC [Butachlor] (10 µM) | -3.73 ± 3.2
Fc1ccc(Oc2ccnc3cc(Cl)cc(Cl)c23)cc1 [Quinoxyfen] (200 µM) | -12.7 ± 1
O=C(O)c1ccccc1C(=O)Nc1cccc2ccccc12 [Naptalam*] (200 µM) | 183 ± 32
N#C/C=C/C#N [Fumaronitrile] (10 µM) | -10.2 ± 27
c1ccc2sc(SNC3CCCCC3)nc2c1 [N-Cyclohexyl-2-benzothiazolesulfenamide] (100 µM) | -15.5 ± 5.8
Nc1ccc(Cl)cc1N [4-Chloro-1,2-diaminobenzene*] (200 µM) | 233 ± 36
ClC1=C(Cl)C2(Cl)C3C(Cl)C(Cl)CC3C1(Cl)C2(Cl)Cl (stereo not given) [Chlordane] (200 µM) | 27.9 ± 0.29
CCOC(=O)CC(SP(=S)(OC)OC)C(=O)OCC (stereo not given) [Malathion] (100 µM) | 3.59 ± 5.1
c1cc(OCC2CO2)cc(OCC2CO2)c1 (stereo not given) [Diglycidyl resorcinol ether (DGRE)] (10 µM) | -3.16 ± 4.6
O=[N+]([O-])c1c(Cl)c(Cl)c(Cl)c(Cl)c1Cl [Pentachloronitrobenzene] (100 µM) | 14.3 ± 4.8
CCc1cccc(CC)c1N(COC)C(=O)CCl [Alachlor] (100 µM) | 26.5 ± 9.3
C[C@@H]1O[C@@H](O[C@H]2C[C@@H](O)[C@]3(CO)[C@H]4[C@H](O)C[C@]5(C)[C@@H](C6=CC(=O)OC6)CC[C@]5(O)[C@@H]4CC[C@]3(O)C2)[C@H](O)[C@H](O)[C@H]1O [Ouabain] (10 µM) | 21.9 ± 10
CC(C)CC(C)Nc1ccc(Nc2ccccc2)cc1 (stereo not given) [N-(1,3-Dimethylbutyl)-N'-phenyl-p-phenylenediamine] (10 µM) | 6.74 ± 24
